Many of the other results were omitted from the sample, so hits are more common in it than they were.
ST2 inh: blocks human ST2 binding to IL-33 | inhibition, % for hits at 17 µM | AlphaLISA ST2-Fc/biotin-IL-33 interaction, 1 h | 78,000 compounds, 2.3% hits | Q01638; in the data active = inhibition above about 30%
Target sequence (Q01638 whole entry, looked up): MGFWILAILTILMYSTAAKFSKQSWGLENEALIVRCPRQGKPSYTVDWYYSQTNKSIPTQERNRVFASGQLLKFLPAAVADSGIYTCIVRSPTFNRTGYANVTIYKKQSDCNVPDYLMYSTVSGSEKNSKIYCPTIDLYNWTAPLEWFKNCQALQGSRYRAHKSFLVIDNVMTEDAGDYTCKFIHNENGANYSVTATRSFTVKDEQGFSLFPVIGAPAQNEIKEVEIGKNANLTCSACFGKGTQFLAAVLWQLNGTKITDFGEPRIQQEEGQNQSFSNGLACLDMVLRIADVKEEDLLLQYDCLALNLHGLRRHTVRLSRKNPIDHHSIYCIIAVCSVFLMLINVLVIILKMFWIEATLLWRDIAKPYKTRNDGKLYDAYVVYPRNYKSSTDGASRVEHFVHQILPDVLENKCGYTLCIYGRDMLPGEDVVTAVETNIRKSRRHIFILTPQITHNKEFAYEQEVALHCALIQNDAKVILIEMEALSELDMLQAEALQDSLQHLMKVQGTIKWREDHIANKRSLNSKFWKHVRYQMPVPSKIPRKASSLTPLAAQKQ
* = called active by the depositor.

What do the screens show for `CCCn1ccnc1CN1CCC(N2CCCC2=O)CC1`?
ST2 inh: inactive

What do the screens show for `CCOc1ccc(/C=c2\sc3n(c2=O)CN(c2cccc(C(C)=O)c2)CN=3)cc1`?
ST2 inh: 31%*

Results for O=[N+]([O-])c1cc(Cc2ccccc2)ccc1O ?
ST2 inh: 36%*

What do the screens show for `COc1cc([N+](=O)[O-])ccc1-c1ccc(/C=C2\C(=O)N(c3cccc(Cl)c3)N=C2C)o1`?
ST2 inh: inactive

How did COc1cc(C=C2C(=O)OC(C)(c3ccccc3)OC2=O)ccc1OCc1cccc(C(=O)O)c1 (configuration not stated) do in these assays?
ST2 inh: inactive

Results for Cc1ccc(CN2CCN(Cc3cnc(-c4ccccc4)s3)CC2CCO)o1 (configuration not stated) ?
ST2 inh: inactive

Results for COc1cccc(/C=C2/SC(=Nc3ccccc3Cl)NC2=O)c1OC ?
ST2 inh: 31%*

How did O=C(Nc1nccs1)C1Cc2ccccc2CN1S(=O)(=O)c1cccs1 (configuration not stated) do in these assays?
ST2 inh: inactive

Results for COc1ccc(C2CCN(Cc3ccc(Sc4nncn4C)o3)c3ccccc3S2)cc1C (configuration not stated) ?
ST2 inh: 31%*

How did O=C(NCC1CCCN(Cc2ccc3c(c2)OCCO3)C1)c1ccco1 (configuration not stated) do in these assays?
ST2 inh: inactive

What do the screens show for `O=C(CN1C(=O)C(=O)c2ccccc21)Nc1ccc(Br)cc1`?
ST2 inh: inactive

How did Cc1ccc(NCC(O)COc2ccccc2)cc1C (configuration not stated) do in these assays?
ST2 inh: 35%*

Results for CC(=O)Nc1ccc(N=Cc2ccccc2O)cc1 ?
ST2 inh: inactive

What do the screens show for `O=C(Nc1cccc(Cl)c1)c1ccc(Cl)c(Cl)c1`?
ST2 inh: inactive

How did O=C(CN1C(=O)c2ccccc2C1=O)Nc1ccc(Br)cc1C(=O)O do in these assays?
ST2 inh: inactive

What do the screens show for `CCOC(=O)C1CCCN(C(=O)c2cn(CC)c(=O)c3cc(OC)c(OC)cc23)C1` (configuration not stated)?
ST2 inh: inactive

Results for COc1ccc(NC(=O)CN2CCN(Cc3ccc4c(c3)OCO4)CC2)cc1 ?
ST2 inh: inactive

How did CN(C)c1ccc(NC(=O)CCC2CCCCC2)cc1 do in these assays?
ST2 inh: 67%*

Results for O=C(NCc1ccccc1Cl)c1ccc(Cn2c(=O)[nH]c3ccsc3c2=O)cc1 ?
ST2 inh: inactive

How did O[C@@H]1C[C@@H](c2nc(-c3ccccc3)no2)N(Cc2c[nH]c3ccccc23)C1 do in these assays?
ST2 inh: 38%*

Results for COc1cccc(/C=C2/SC(N3CCCC3)=NC2=O)c1OC ?
ST2 inh: inactive

What do the screens show for `CC1CC(=O)C2=C(C1)OC(N)=C(C#N)C2c1ccoc1` (configuration not stated)?
ST2 inh: inactive

Results for Cc1ccc(S(=O)(=O)N(CC(=O)Nc2ccc3c(c2)OCO3)c2ccc(C)cc2C)cc1 ?
ST2 inh: inactive

How did O=C1NC[C@@H](CCC(=O)N2CCN(c3ccccn3)CC2)N2C[C@@H](NCc3ccc(F)cc3)C[C@@H]12 do in these assays?
ST2 inh: inactive

How did O=C(NC(c1cccnc1)C(F)(F)F)c1ccc2oc(CCCc3ccccc3)nc2c1 (configuration not stated) do in these assays?
ST2 inh: inactive

How did Cc1ccc(C)c(-c2csc(Nc3ccc(F)cc3)n2)c1 do in these assays?
ST2 inh: inactive

Results for COc1cc(/C=C2/NC(=O)NC2=O)c(Br)c(Br)c1O ?
ST2 inh: inactive

Results for O=C(Nc1ccc(F)c(Cl)c1)c1cnc2n(c1=O)CCS2 ?
ST2 inh: inactive

Results for CC(C)Cc1cc(C(=O)N2CCCC2c2ccccn2)no1 (configuration not stated) ?
ST2 inh: inactive

How did CCOc1ccc2oc(-c3ccccc3)c(C(=O)O)c2c1 do in these assays?
ST2 inh: inactive

What do the screens show for `CC(=O)c1cc2c(N)c(C(=O)c3ccc(Cl)cc3)sc2nc1C`?
ST2 inh: 38%*

How did Cc1cc(=O)oc2cc(OC(C)C(=O)O)ccc12 (configuration not stated) do in these assays?
ST2 inh: inactive

How did Cc1ccc(-c2csc(/C(C#N)=C\c3ccc(C)o3)n2)cc1 do in these assays?
ST2 inh: 51%*

How did O=C1NC(=O)N(c2cccc(F)c2)C(=O)/C1=C/c1cccn1-c1ccccc1 do in these assays?
ST2 inh: inactive

Results for O=C(Nc1cc2cccc([N+](=O)[O-])c2oc1=O)c1cccc(I)c1 ?
ST2 inh: inactive

How did CN1C[C@@H](NC(=O)CC(C)(C)C)C[C@H]1c1nc(-c2cnccn2)no1 do in these assays?
ST2 inh: 34%*

Results for O=C(Nc1nncs1)c1ccc(Oc2ccccc2)cc1 ?
ST2 inh: inactive

Results for O=c1[nH]c2c(s1)C(c1ccc(Cl)cc1)C1C3CCC(C3)C1S2 (configuration not stated) ?
ST2 inh: inactive

Results for COc1cccc(C2CCCN2Cc2nc(-c3ccc(OC)c(OC)c3OC)no2)c1 (configuration not stated) ?
ST2 inh: inactive

What do the screens show for `CCOc1ccc(C(=O)Nc2c(C)cccc2CC)cc1[N+](=O)[O-]`?
ST2 inh: inactive

How did COc1ccccc1NC(=O)[C@@H]1C2c3ccccc3C(c3ccccc32)[C@H]1C do in these assays?
ST2 inh: inactive

What do the screens show for `OCCc1ccccc1-n1ccnc1-c1ccc(-c2ccn[nH]2)o1`?
ST2 inh: inactive

How did CCOC(=O)N1CCN(C2CCCN(C(=O)CC3CCCC3)C2)CC1 (configuration not stated) do in these assays?
ST2 inh: inactive

Compound activity deposited in PubChem by Paczesny and Yang Labs, IUPUI and University of Michigan.
